Screening results: PubChem, The Scripps Research Institute Molecular Screening Center
Rows were chosen to be rich in hits. Some 4.5% of all compounds tested hit in one or more screens of this group.
hcDAF12 agonist: H. contortus DAF-12 activation, primary screen. activation, % at 6.8 µM. actives 1.4% (n = 370,000). HEK293 hcDAF-12 lit1-tk-luc reporter, luminescence; 0% DMSO, 100% Δ7-dafachronic acid;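 active means activation above the mean of all tested compounds plus 3 SD, cut at about 5.5% in these data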;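 further: 100% = response to 3 µM Δ7-dafachronic acid high control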
DAX1 inh-1: NR0B1 (DAX1) inhibition; P51843; HEK293 Gal4-DAX1 luciferase reporter, luminescence; inhibition, % at 6.75 µM; actives 0.99% (n = 340,000); AID 504766;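 active means inhibition above the mean over all tested compounds plus 3 SD, cut at about 4.2% in these data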;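 further: 0% = DAX1-transfected cells with DMSO and 100% = empty-vector control cells with DMSO; inhibition shows as a rise in luminescence from relieved DAX1 repression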
Target sequence (P51843 207-470 limits assumed): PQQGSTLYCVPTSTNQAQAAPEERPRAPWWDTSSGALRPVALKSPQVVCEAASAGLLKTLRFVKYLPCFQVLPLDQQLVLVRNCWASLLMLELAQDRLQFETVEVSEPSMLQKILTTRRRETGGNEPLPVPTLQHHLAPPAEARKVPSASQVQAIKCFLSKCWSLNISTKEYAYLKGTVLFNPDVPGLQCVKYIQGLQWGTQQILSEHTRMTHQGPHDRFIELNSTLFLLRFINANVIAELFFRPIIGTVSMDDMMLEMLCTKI
hgDAF12 agonist: hgDAF-12 agonism, primary luciferase screen | AID 687014 | actives 1.8% (n = 370,000) | HEK293 GAL4-hgDAF12 UAS-luciferase reporter, agonist luminescence; normalized to butyrate control | activation, % at 6.8 µM;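 active means activation above a cutoff set at the mean of all screened compounds plus 3 SD, cut at about 10% in these data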;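 further: 0% = DMSO wells and 100% = sodium butyrate wells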
DAX1 inh-2: blocks DAX1 repression of SF-1 activated StAR promoter; actives 1.1% (n = 370,000); HEK293T StAR-luciferase reporter, SF-1/DAX-1 repression relief; inhibition, % at 6.8 µM;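 active means inhibition above the mean over all tested compounds plus 3 SD, cut at about 3.6% in these data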;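 further: 0% = DAX-1 cells with DMSO and 100% = cells lacking DAX-1 with DMSO; higher inhibition means more luminescence from relief of DAX-1 repression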
ssDAF12 agonist: S. stercoralis DAF-12 activation, primary screen. HEK293 ssDAF-12/GRIP1 lit1-tk-luc reporter, luminescence; % of 3 µM dafachronic acid response. activation, % at 6.8 µM. actives 1% (n = 370,000). AID 652126;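 active means activation above the mean over all tested compounds plus 3 SD, cut at about 0.9% in these data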;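 further: 0% = DMSO-only wells and 100% = 3 µM delta7-dafachronic acid wells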
FXN GAA850 act: increases GAA850 frataxin promoter reporter activity. HEK293 lucGAA850 FXN promoter luciferase reporter, 24 h; percent of 10 µM SAHA response. activation, % at 6 µM. actives 0.56% (n = 360,000). AID 540364;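 active means activation above the average of all compounds screened plus 3 SD, cutoff fixed separately per campaign, cut at about 7.5% in these data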;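 further: 0% = DMSO wells and 100% = 10 µM SAHA wells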
hgDAF12 ag: hgDAF-12 agonism, confirmation assay. shares compounds with hgDAF12 agonist. HEK293 GAL4-hgDAF12 luciferase reporter, agonist mode; percent of butyrate response. activation, % at 6.8 µM. actives 80% (n = 3,300). AID 743050;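 active means mean activation over triplicate wells above the hit cutoff derived from the earlier primary screen, cut at about 11% in these data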;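 further: 0% = DMSO low control and 100% = 2 mM sodium butyrate high control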
LXRb DAF12 ctr: activates human LXR-beta, counter-screen for DAF-12 agonists; 3,300 tested, under 10 active; activation, % at 6.8 µM; HEK293 Gal4-LXR luciferase reporter, 24 h; shares compounds with hgDAF12 agonist;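 active means mean activation of the triplicate above a set limit carried over from the primary screen, none filed active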
An asterisk follows results filed as active.

Screening C=CCN(C)C(C#Cc1ccccc1)c1ccccc1C(F)(F)F (configuration not stated) returned hcDAF12 agonist -1, hgDAF12 agonist -1 and ssDAF12 agonist -1.
Screening COc1cccc(NC(=O)Nc2ccc3nsnc3c2)c1 returned hcDAF12 agonist 1, DAX1 inh-1 2, hgDAF12 agonist 14*, DAX1 inh-2 2, ssDAF12 agonist 0, FXN GAA850 act -3, hgDAF12 ag 11* and LXRb DAF12 ctr 1.
COC(=O)[C@]12CCCCC=C1N(Cc1ccc(OC)cc1)C(=O)[C@@H]2CC(=O)NCC12CC3CC(CC(C3)C1)C2 was read as hcDAF12 agonist -2, hgDAF12 agonist 2, DAX1 inh-2 0 and ssDAF12 agonist -1.
`C/C(=N/NC(=O)c1cccs1)c1ccco1` gave hcDAF12 agonist 3, DAX1 inh-1 2, hgDAF12 agonist 18*, DAX1 inh-2 3, ssDAF12 agonist 0, FXN GAA850 act 4, hgDAF12 ag 9 and LXRb DAF12 ctr 0.
CN(C)C=Nc1ncc2c([nH]c3ccccc32)c1C#N was read as hcDAF12 agonist -1, DAX1 inh-1 0, hgDAF12 agonist 22*, DAX1 inh-2 0, ssDAF12 agonist -2, FXN GAA850 act -2, hgDAF12 ag 7 and LXRb DAF12 ctr 0.
O=C(N/N=C/c1ccc(Br)cc1)c1ccc(Br)o1 was read as hcDAF12 agonist 4, DAX1 inh-1 3, hgDAF12 agonist 14*, DAX1 inh-2 3, ssDAF12 agonist 0, FXN GAA850 act 5, hgDAF12 ag 15* and LXRb DAF12 ctr 1.
CC(C)c1ccc(NC(=O)Nc2cnccn2)cc1 was read as hcDAF12 agonist 0, DAX1 inh-1 0, hgDAF12 agonist 16*, DAX1 inh-2 3, ssDAF12 agonist -1, FXN GAA850 act 2, hgDAF12 ag 14* and LXRb DAF12 ctr 1.
Screening C[n+]1cc(C(O)(c2ccccc2)c2ccccc2)n2ccccc21 returned hcDAF12 agonist -1, hgDAF12 agonist 0 and ssDAF12 agonist -1.
For Nc1nccc(-c2cc(-c3ccc(Cl)cc3Cl)no2)n1 the results were hcDAF12 agonist 5.7*, DAX1 inh-1 10*, hgDAF12 agonist 15*, DAX1 inh-2 2, ssDAF12 agonist 1.9*, FXN GAA850 act 3, hgDAF12 ag 20* and LXRb DAF12 ctr 1.
`COc1ccc(S(=O)(=O)N2CCCCC2)cc1NC(=O)c1ccc2ccccc2n1` gave hcDAF12 agonist 4, DAX1 inh-1 3, hgDAF12 agonist 5, DAX1 inh-2 0, ssDAF12 agonist -1 and FXN GAA850 act 2.
For NC(=O)CC1C(=O)N(c2ccccc2)C(=S)N1NC(=O)c1ccc(Br)cc1 (configuration not stated) the results were hcDAF12 agonist 0, DAX1 inh-1 0, hgDAF12 agonist 9, DAX1 inh-2 1, ssDAF12 agonist -1 and FXN GAA850 act 4.
For O=C1Nc2ccccc2-c2nnnn2C1N1CCCCC1 (configuration not stated) the results were hcDAF12 agonist 1, hgDAF12 agonist -3, DAX1 inh-2 0 and ssDAF12 agonist 0.
Screening Cc1cc(C(=O)CN2C(=O)c3cccc(N)c3C2=O)c(C)n1Cc1cccs1 returned hcDAF12 agonist 6.0*, DAX1 inh-1 2, hgDAF12 agonist 15*, DAX1 inh-2 4.1*, ssDAF12 agonist 1.0*, FXN GAA850 act 4, hgDAF12 ag 15* and LXRb DAF12 ctr 1.
Screening CC(C)(C)NC(=O)CSc1nnc(-c2ccncc2)n1Cc1ccccc1 returned hcDAF12 agonist 0, DAX1 inh-1 2, hgDAF12 agonist 14*, DAX1 inh-2 0, ssDAF12 agonist -1, FXN GAA850 act 1, hgDAF12 ag 1 and LXRb DAF12 ctr 0.
CC[C@@H](CCC(=O)N(c1ccccc1)c1ccccc1)c1ccc(C)cc1 was read as hcDAF12 agonist -1, hgDAF12 agonist 0, DAX1 inh-2 0 and ssDAF12 agonist -2.
`CN1CCC(=NNC(=O)C(=O)Nc2ccccc2F)CC1` gave hcDAF12 agonist -1, DAX1 inh-1 3, hgDAF12 agonist 24*, DAX1 inh-2 0, ssDAF12 agonist -2, FXN GAA850 act 0, hgDAF12 ag 2 and LXRb DAF12 ctr 0.
For O=[N+]([O-])c1ccc(-c2cn(-c3ccccc3F)c(=S)[nH]2)cc1 the results were hcDAF12 agonist 1, DAX1 inh-1 1, hgDAF12 agonist 4, DAX1 inh-2 0, ssDAF12 agonist -1 and FXN GAA850 act 3.
For Cc1ccccc1CNC(=O)c1csc([C@H]2C[C@H](O)[C@@H](CO)O2)n1 the results were hcDAF12 agonist 0, hgDAF12 agonist 0, DAX1 inh-2 -1, ssDAF12 agonist -1 and FXN GAA850 act 1.
COCCN1CCN(C(=O)c2cc(COc3ccc(F)c(F)c3)on2)CC1 was read as hcDAF12 agonist 0, DAX1 inh-1 0, hgDAF12 agonist 0, DAX1 inh-2 0, ssDAF12 agonist 0 and FXN GAA850 act 4.
Cc1ccc(Cn2cc(CN(C(C)(C)C)S(=O)(=O)c3ccc(F)cc3Br)nn2)cc1 was read as hcDAF12 agonist -4, hgDAF12 agonist -3, DAX1 inh-2 -1 and ssDAF12 agonist -1.
Screening CSc1ccccc1NC(=O)Nc1ccccc1 returned hcDAF12 agonist 0, DAX1 inh-1 -1, hgDAF12 agonist 3, DAX1 inh-2 0, ssDAF12 agonist -1 and FXN GAA850 act 4.
Screening C[C@H]1COc2cc(N3CCCCC3)ccc2S(=O)(=O)N1 returned hcDAF12 agonist 1, hgDAF12 agonist 3, DAX1 inh-2 0 and ssDAF12 agonist -1.
S=C(Nc1ccc(Cl)cc1Cl)Nc1ccccc1Oc1ccccc1 was read as DAX1 inh-1 2 and FXN GAA850 act 2.
C#CCNC(=O)C[C@H]1C[C@@]2(C(=O)OC)C(=C[C@H](C(C)C)O[C@@H]2C2CC2)N(CCCCCCCC)C1=O was read as hcDAF12 agonist -3, hgDAF12 agonist 14*, DAX1 inh-2 -2, ssDAF12 agonist -1, hgDAF12 ag -1 and LXRb DAF12 ctr 0.
For Fc1ccccc1CSc1ccc(-c2ccco2)nn1 the results were hcDAF12 agonist 2, DAX1 inh-1 4, hgDAF12 agonist 16*, DAX1 inh-2 4.1*, ssDAF12 agonist 0, FXN GAA850 act 5, hgDAF12 ag 15* and LXRb DAF12 ctr 1.
